Reference: PubChem BioAssay (NCI)
This is part of a sample that, as a whole, favours compounds with a hit. Of some 83,000 tested, about 20% had one in any assay.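 Note: values are percent growth. 100 is the growth of untreated cells, values between 100 and 0 indicate rising inhibition; between -100 and 0 indicates cell death.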 Activity calls are given as the source filed them. The calls were made as follows: active = growth percent below 10; inactive = the rest.

Tests used:
Experiment in all cases: NCI-60 one-dose screen, 48 h (100 = growth as untreated, 0 = no growth, -100 = all killed)
Details in all cases: 10 µM unless noted
NCI-H23 lung = test system: NCI-H23 lung
NCI-H226 lung = test system: NCI-H226 lung
NCI-H322M lung = test system: NCI-H322M lung
HOP-62 NSCLC = test system: HOP-62 NSCLC
NCI-H460 lung = test system: NCI-H460 lung
HOP-92 NSCLC = test system: HOP-92 NSCLC
NCI-H522 lung = test system: NCI-H522 lung
A549/ATCC NSCLC = test system: A549/ATCC NSCLC
786-0 renal = test system: 786-0 renal
COLO 205 colon = test system: COLO 205 colon

Measured: growth

O=c1nc(Nc2cccc(Cl)c2)oc2cc(Cl)oc(=O)c12
inactive: NCI-H23 lung 64.5% | NCI-H226 lung 94.9% | NCI-H322M lung 108% | HOP-62 NSCLC 81.5% | NCI-H460 lung 98.8% | HOP-92 NSCLC 47.2% | NCI-H522 lung 26.2% | A549/ATCC NSCLC 101% | 786-0 renal 85.2% | COLO 205 colon 80.1%

CC1CC2C3CCC4=CC(=O)CCC4(C)C3CCC2(C)C1(O)C(=O)CO (stereo not given)
inactive: NCI-H23 lung 115% | NCI-H226 lung 103% | NCI-H322M lung 109% | HOP-62 NSCLC 106% | NCI-H460 lung 117% | HOP-92 NSCLC 100% | NCI-H522 lung 92.2% | A549/ATCC NSCLC 88.6% | 786-0 renal 112% | COLO 205 colon 117%

CCCCCC#CC(=O)O
inactive: NCI-H23 lung 109% | NCI-H226 lung 107% | NCI-H322M lung 98.7% | HOP-62 NSCLC 98.2% | NCI-H460 lung 110% | HOP-92 NSCLC 83.6% | NCI-H522 lung 90.6% | A549/ATCC NSCLC 97% | 786-0 renal 99% | COLO 205 colon 107%

O=C1C=Cc2ccccc2/C1=C/c1[nH]c(=O)[nH]c1O
inactive: NCI-H23 lung 51.7% | NCI-H226 lung 45.2% | NCI-H322M lung 57.8% | HOP-62 NSCLC 41.3% | NCI-H460 lung 84.8% | HOP-92 NSCLC 45.9% | A549/ATCC NSCLC 82% | 786-0 renal 27.6% | COLO 205 colon 34.3%
active: NCI-H522 lung -17.7%

CC(=O)N(CCCCCCN(C(C)=O)C(C)=O)C(C)=O
inactive: NCI-H23 lung 108% [100 µM] | NCI-H226 lung 101% [100 µM] | NCI-H322M lung 108% [100 µM] | HOP-62 NSCLC 112% [100 µM] | NCI-H460 lung 109% [100 µM] | HOP-92 NSCLC 106% [100 µM] | NCI-H522 lung 102% [100 µM] | A549/ATCC NSCLC 106% [100 µM] | 786-0 renal 96% [100 µM] | COLO 205 colon 134% [100 µM]

CC(=O)NC(O)C(Cl)Cl (stereo not given)
inactive: NCI-H23 lung 91.8% | NCI-H226 lung 102% | NCI-H322M lung 98.4% | HOP-62 NSCLC 95.6% | NCI-H460 lung 106% | HOP-92 NSCLC 94.9% | NCI-H522 lung 94% | A549/ATCC NSCLC 102% | 786-0 renal 112% | COLO 205 colon 98.9%

C=C(c1ccc(N(C)C)cc1)c1ccc(N(C)C)cc1
inactive: NCI-H23 lung 16.2% | NCI-H226 lung 44.3% | NCI-H322M lung 29.7% | HOP-62 NSCLC 23.1% | A549/ATCC NSCLC 30.8% | 786-0 renal 34.6%
active: NCI-H460 lung 6.37% | HOP-92 NSCLC -2.12% | NCI-H522 lung -28.6% | COLO 205 colon -4.63%

CC(=O)CSc1ncnc2nc[nH]c12
inactive: NCI-H23 lung 106% | NCI-H226 lung 92.1% | NCI-H322M lung 115% | HOP-62 NSCLC 84.8% | NCI-H460 lung 98.4% | HOP-92 NSCLC 69.6% | NCI-H522 lung 72.8% | A549/ATCC NSCLC 87.3% | 786-0 renal 91.7% | COLO 205 colon 97.6%

C=COC(=O)C(C)(C)C
inactive: NCI-H23 lung 102% | NCI-H226 lung 109% | NCI-H322M lung 104% | HOP-62 NSCLC 104% | NCI-H460 lung 104% | HOP-92 NSCLC 71.7% | NCI-H522 lung 93.7% | A549/ATCC NSCLC 105% | 786-0 renal 96.2% | COLO 205 colon 104%

N=C(N)c1nn(C2OC(CO)C(O)C2O)c2nc[nH]c(=O)c12 (stereo not given)
active: NCI-H23 lung -34.1% | NCI-H322M lung 6.64% | HOP-62 NSCLC -12% | NCI-H460 lung 2.95% | HOP-92 NSCLC -23.5% | 786-0 renal -2.36% | COLO 205 colon -11.5%
inactive: NCI-H226 lung 13.5% | NCI-H522 lung 11.5% | A549/ATCC NSCLC 19.1%

COc1ccc(/C=C\C(=O)/C=C/c2ccc(OC)cc2)cc1
inactive: NCI-H23 lung 84.7% | NCI-H226 lung 81.4% | NCI-H322M lung 99.6% | HOP-62 NSCLC 95.4% | NCI-H460 lung 107% | HOP-92 NSCLC 109% | NCI-H522 lung 94.7% | A549/ATCC NSCLC 102% | 786-0 renal 83.5% | COLO 205 colon 107%

O=C(O)c1ccc(OCc2ccccc2)cc1
inactive: NCI-H23 lung 95.5% | NCI-H226 lung 90.2% | NCI-H322M lung 93.5% | HOP-62 NSCLC 93% | NCI-H460 lung 108% | HOP-92 NSCLC 93.2% | NCI-H522 lung 92.4% | A549/ATCC NSCLC 94.5% | 786-0 renal 99.4% | COLO 205 colon 104%

COC1OC(COC(C)=O)C(OC(C)=O)C(OC(C)=O)C1OC(C)=O (stereo not given)
inactive: NCI-H23 lung 98% | NCI-H226 lung 91.1% | NCI-H322M lung 101% | HOP-62 NSCLC 97.9% | NCI-H460 lung 115% | HOP-92 NSCLC 92.8% | NCI-H522 lung 71.9% | A549/ATCC NSCLC 91.5% | 786-0 renal 98.8% | COLO 205 colon 98.7%

N#Cc1ccc(OC(=O)Nc2c(Cl)cc(Cl)cc2Cl)cc1
inactive: NCI-H23 lung 109% | NCI-H226 lung 107% | NCI-H322M lung 100% | HOP-62 NSCLC 103% | NCI-H460 lung 139% | HOP-92 NSCLC 98.9% | NCI-H522 lung 89.8% | A549/ATCC NSCLC 96.3% | 786-0 renal 100% | COLO 205 colon 128%

CCOC(C=O)OCC
inactive: NCI-H23 lung 99% | NCI-H226 lung 104% | NCI-H322M lung 104% | HOP-62 NSCLC 99.5% | NCI-H460 lung 113% | HOP-92 NSCLC 95.8% | NCI-H522 lung 93.1% | A549/ATCC NSCLC 97.4% | 786-0 renal 99.7% | COLO 205 colon 105%

CC1(C)C2CCC1(C)C1(C2)OCCS1 (stereo not given)
inactive: NCI-H23 lung 95.6% | NCI-H226 lung 92.7% | NCI-H322M lung 99.6% | HOP-62 NSCLC 101% | NCI-H460 lung 106% | HOP-92 NSCLC 102% | NCI-H522 lung 102% | A549/ATCC NSCLC 99% | 786-0 renal 97.4% | COLO 205 colon 118%

CC(=O)c1ccc(C)cc1
inactive: NCI-H23 lung 104% | NCI-H226 lung 102% | NCI-H322M lung 90% | HOP-62 NSCLC 107% | NCI-H460 lung 106% | HOP-92 NSCLC 88.3% | NCI-H522 lung 103% | A549/ATCC NSCLC 114% | 786-0 renal 120% | COLO 205 colon 116%

COC1C(=O)CCC2(CO2)C1(O)C1(C)OC1CCC(C)C (stereo not given)
inactive: NCI-H23 lung 69.5% | NCI-H226 lung 85.2% | NCI-H322M lung 76.8% | HOP-62 NSCLC 71.5% | NCI-H460 lung 20.5% | HOP-92 NSCLC 67.5% | NCI-H522 lung 62.8% | A549/ATCC NSCLC 56.2% | 786-0 renal 81.2% | COLO 205 colon 65.9%

Cc1ccc(C)c2c1CCC2=O
inactive: NCI-H23 lung 95.4% | NCI-H226 lung 91.4% | NCI-H322M lung 101% | HOP-62 NSCLC 93.2% | NCI-H460 lung 97.4% | HOP-92 NSCLC 94.7% | NCI-H522 lung 96.7% | A549/ATCC NSCLC 114% | 786-0 renal 99.6% | COLO 205 colon 114%

ClCC(Cl)[C@@H]1CC2C=CC1C2 (stereo not given in full)
inactive: NCI-H23 lung 102% | NCI-H226 lung 91.7% | NCI-H322M lung 108% | HOP-62 NSCLC 109% | NCI-H460 lung 113% | HOP-92 NSCLC 99.7% | NCI-H522 lung 99.6% | A549/ATCC NSCLC 89.1% | 786-0 renal 94.4% | COLO 205 colon 127%

Cc1cccnc1NC1OC(=O)c2ccccc21 (stereo not given)
inactive: NCI-H23 lung 100% | NCI-H226 lung 98.6% | NCI-H322M lung 96.2% | HOP-62 NSCLC 99.7% | NCI-H460 lung 105% | HOP-92 NSCLC 119% | NCI-H522 lung 88.6% | A549/ATCC NSCLC 96.2% | 786-0 renal 99.6% | COLO 205 colon 101%

Cc1cc2c(C(C)C)c(O)c(O)c(C=Nc3ccccc3[N+](=O)[O-])c2c(O)c1-c1c(C)cc2c(C(C)C)c(O)c(O)c(C=Nc3ccccc3[N+](=O)[O-])c2c1O
inactive: NCI-H23 lung 71.4% | NCI-H226 lung 82.8% | NCI-H322M lung 89.2% | HOP-62 NSCLC 83.4% | NCI-H460 lung 87% | HOP-92 NSCLC 61% | NCI-H522 lung 64.4% | A549/ATCC NSCLC 52% | 786-0 renal 96.1% | COLO 205 colon 94.7%

NC(CO)(CO)c1ccccc1
inactive: NCI-H23 lung 99.1% | NCI-H226 lung 96.6% | NCI-H322M lung 101% | HOP-62 NSCLC 100% | NCI-H460 lung 99.1% | HOP-92 NSCLC 88.1% | NCI-H522 lung 95.3% | A549/ATCC NSCLC 100% | 786-0 renal 106% | COLO 205 colon 103%

CCN(C(=O)Nc1ccccc1Cl)c1ccccc1
inactive: NCI-H23 lung 101% | NCI-H226 lung 107% | NCI-H322M lung 109% | HOP-62 NSCLC 111% | NCI-H460 lung 108% | HOP-92 NSCLC 101% | NCI-H522 lung 106% | A549/ATCC NSCLC 100% | 786-0 renal 112% | COLO 205 colon 113%

C=C(C)COc1ccc(C(C)(C)C)cc1
inactive: NCI-H23 lung 108% | NCI-H226 lung 95.8% | NCI-H322M lung 102% | HOP-62 NSCLC 91.2% | NCI-H460 lung 104% | HOP-92 NSCLC 99.3% | NCI-H522 lung 90.8% | A549/ATCC NSCLC 91.2% | 786-0 renal 101% | COLO 205 colon 104%

COC(=O)c1ccc([N+](=O)[O-])c(C)c1
inactive: NCI-H23 lung 107% | NCI-H226 lung 102% | NCI-H322M lung 93.2% | HOP-62 NSCLC 98.5% | NCI-H460 lung 105% | HOP-92 NSCLC 90.4% | NCI-H522 lung 107% | A549/ATCC NSCLC 107% | 786-0 renal 103% | COLO 205 colon 111%

Nc1cc2ccccc2c(O)c1O
active: 786-0 renal -32.2%
inactive: NCI-H23 lung 54% | NCI-H226 lung 81.2% | NCI-H322M lung 89.1% | HOP-62 NSCLC 76.9% | NCI-H460 lung 86.9% | HOP-92 NSCLC 83.9% | NCI-H522 lung 45.3% | A549/ATCC NSCLC 96.9% | COLO 205 colon 56.5%
